From PubChem BioAssay (NCI)
About 83,000 compounds went through this panel and 20% of them were active in at least one assay; those are over-represented in the sample as a whole.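 96-well plates, one dose, 48 hours. Percent growth reported; active if below 10.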 Active and inactive are the calls of the source.

system: NCI-H322M lung; experiment: NCI-60 one-dose screen, 48 h (100 = growth as untreated, 0 = no growth, -100 = all killed); conditions: 10 µM

**Q.** How did the growth turn out when `COc1ccc(N2N=C(c3ccc4c(c3)OCCO4)CC2c2cccc(NC(=O)CCCNS(=O)(=O)c3ccc(F)cc3)c2)cc1` (configuration not stated) was run?
**A.** Its growth is 75% (inactive).

**Q.** How did the growth turn out when `COc1cc(/C=N/NC(=O)c2ccc3nc(-c4ccc(Cl)cc4)[nH]c3c2)cc(OC)c1OC` was run?
**A.** Its growth is 3.86% (active).

**Q.** Which growth does the source give for `O=C(N=Nc1c(O)[nH]c2ccc(Br)cc12)c1ccc2nc(-c3ccccc3)[nH]c2c1` here?
**A.** Its growth is -62.9% (active).

**Q.** How did the growth turn out when `COc1ccccc1[C@H]1C(C(=O)c2ccc(Cl)cc2)C2(N[C@@H]1c1ccccc1)C(=O)Nc1ccc(Cl)cc12` (some centres not stated) was run?
**A.** Its growth is 32.9% (inactive).

**Q.** For `O=c1cc(-c2ccccc2)oc2cc(OCCCNCc3ccccc3)cc(O)c12`, which growth is on record?
**A.** Its growth is 31% (inactive).

**Q.** `O=C1Nc2cc(-c3ccc(NC(=O)c4cccs4)cc3)ccc2/C1=C/c1ccc[nH]1` was tested. Which growth did it give?
**A.** Its growth is 99.3% (inactive).

**Q.** Which growth does the source give for `O=C(c1ccc(O)cc1)C1[C@H](c2ccc(Br)cc2)[C@@H](c2ccccc2)NC12C(=O)Nc1ccccc12` (some centres not stated) here?
**A.** The growth was 51.6% (inactive).

**Q.** For `C=C1CCC2C3(C)COC(c4ccccc4F)OC3CCC2(C)C1C/C=C1/C(=O)OCC1O` (configuration not stated), which growth is on record?
**A.** The growth was 14.5% (inactive).

**Q.** How did the growth turn out when `C=C1CCC2C3(C)COC(c4c(F)cccc4F)OC3CCC2(C)C1C/C=C1/C(=O)OCC1O` (configuration not stated) was run?
**A.** Its growth is 37.5% (inactive).

**Q.** `COc1cccc(/C=C2\N=C(C)N(CCc3ccc(S(N)(=O)=O)cc3)C2=O)c1` was tested. Which growth did it give?
**A.** The growth was 96.5% (inactive).

**Q.** `C=C1CCC2C3(C)COC(c4cccc(F)c4)OC3CCC2(C)C1CC(O)C1=CCOC1=O` (configuration not stated) was tested. Which growth did it give?
**A.** Its growth is 90.4% (inactive).

**Q.** With `Cn1cc(-c2cc(N)n3nc(-c4c[nH]c5ccc(Br)cc45)cc3n2)c2cccnc21` as the compound, how does the growth read?
**A.** Its growth is -42% (active).

**Q.** For `C=C1CCC2C3(C)COC(c4c(F)cccc4F)OC3CCC2(C)C1CC(O)C1=CCOC1=O` (configuration not stated), which growth is on record?
**A.** Its growth is 108% (inactive).

**Q.** `Brc1ccc(/C=C/c2n(Cc3ccc4ccccc4c3)c3ccccc3[n+]2Cc2ccc3ccccc3c2)cc1` was tested. Which growth did it give?
**A.** Its growth is 7.28% (active).

**Q.** Which growth does the source give for `O=C(Nc1ccc(I)cc1)Nc1nc2ccc([N+](=O)[O-])cc2s1` here?
**A.** The growth was -86.6% (active).

**Q.** With `O=C(N/N=C/c1ccc(B(O)O)o1)c1[nH]c2ccc(Br)cc2c1-c1ccccc1` as the compound, how does the growth read?
**A.** The growth was 61.2% (inactive).

**Q.** For `CONC[C@]1(C)C=C2C(=O)[C@](C)(O)C3(CC3)C(C)=C2[C@H]1O`, which growth is on record?
**A.** Its growth is -9.89% (active).

**Q.** For `O=C(Nc1cccc(-c2cn(-c3ccc4oc(=O)ccc4c3)nn2)c1)Nc1cc(C(F)(F)F)cc(C(F)(F)F)c1`, which growth is on record?
**A.** The growth was 34.4% (inactive).

**Q.** For `CCCCCCCCCCCCCCCCCCCC(=O)NCCc1c[nH]c2ccc(OC(=O)CCCC(=O)OCCOOCCOOCCOOCCOOCCOOCCOOCCOOCCOOCCOOCCOOCCOOCCOC)cc12`, which growth is on record?
**A.** Its growth is 109% (inactive).

**Q.** With `COc1ccc(/C(C)=N/N=C2C(=O)N(C)c3ccc(Br)cc32)cc1S(N)(=O)=O` as the compound, how does the growth read?
**A.** The growth was 80.8% (inactive).

**Q.** For `N#Cc1c(NC(=O)c2ccc(C(F)(F)F)cc2C(F)(F)F)sc2c1CCC(=O)C2`, which growth is on record?
**A.** Its growth is 12.4% (inactive).

**Q.** With `CNCc1cccc2c1OCCCCCC[C@@](C)(O)CC1(CC1)S(=O)(=O)c1ccc(cc1)-c1cnc(N)c(n1)C(=O)N2` as the compound, how does the growth read?
**A.** The growth was -96.8% (active).

**Q.** `COc1cc(OC(F)(F)F)ccc1C(=O)Nc1sc2c(c1C#N)CCC(=O)C2` was tested. Which growth did it give?
**A.** Its growth is 97.9% (inactive).

**Q.** With `Nc1n[nH]c2cccc(C#Cc3cccc(NC(=O)Nc4cc(C(F)(F)F)cc(C(F)(F)F)c4)c3)c12` as the compound, how does the growth read?
**A.** Its growth is -22.4% (active).

**Q.** `N#Cc1c(-c2ccc(F)cc2)nc(SCc2ccc([N+](=O)[O-])cc2)nc1N1CCOCC1` was tested. Which growth did it give?
**A.** The growth was 82.7% (inactive).

**Q.** `CC1=N/C(=C\c2ccc(N(C)C)cc2)C(=O)N1CCc1ccc(S(N)(=O)=O)cc1` was tested. Which growth did it give?
**A.** Its growth is 107% (inactive).

**Q.** For `CN(CCF)c1ccc(/C=C/C(=O)c2ccc(N)cc2O)cc1`, which growth is on record?
**A.** Its growth is 78.8% (inactive).

**Q.** For `O=C(c1ccc(Cl)cc1)C1[C@H](c2ccccc2Br)[C@@H](c2ccccc2)NC12C(=O)Nc1ccccc12` (some centres not stated), which growth is on record?
**A.** The growth was 42.1% (inactive).

**Q.** For `O=C(Nc1cc(Cl)cc(Cl)c1)Nc1cc(Cl)cc(Cl)c1`, which growth is on record?
**A.** Its growth is -5.15% (active).

**Q.** `O=C(c1ccc(O)cc1)C1[C@H](c2ccc(Br)cc2)[C@@H](c2ccccc2)NC12C(=O)Nc1ccc(Br)cc12` (some centres not stated) was tested. Which growth did it give?
**A.** The growth was 10.4% (inactive).

**Q.** How did the growth turn out when `COc1ccccc1[C@H]1C(C(=O)c2ccc(O)cc2)C2(N[C@@H]1c1ccccc1)C(=O)Nc1ccc(Br)cc12` (some centres not stated) was run?
**A.** The growth was 55.3% (inactive).

**Q.** With `CN1CCN(c2ccc(C(=O)/C=C/c3ccc(C#N)cc3)cc2)CC1` as the compound, how does the growth read?
**A.** The growth was 94.2% (inactive).

**Q.** `CC(C)(C)Nc1nc2cc(Cl)c(Cl)cc2nc1S(C)(=O)=O` was tested. Which growth did it give?
**A.** The growth was 98% (inactive).

**Q.** Which growth does the source give for `COc1cc(/C=C/C(=O)c2cc(OC)c(OC)c(OC)c2)ccc1Oc1nc(Nc2ccc(F)cc2)nc(N(C)C)n1` here?
**A.** Its growth is 9.59% (active).

**Q.** How did the growth turn out when `C=C1CCC2C3(C)COC(c4cc(F)cc(F)c4)OC3CCC2(C)C1C/C=C1/C(=O)OCC1O` (configuration not stated) was run?
**A.** Its growth is 24.5% (inactive).

**Q.** `Cc1cc(C(F)(F)F)ccc1C(=O)Nc1sc2c(c1C#N)CCC(=O)C2` was tested. Which growth did it give?
**A.** Its growth is 29.8% (inactive).

**Q.** How did the growth turn out when `N#Cc1c(Cl)nc(SCc2ccc(F)cc2)nc1-c1ccc(F)cc1` was run?
**A.** The growth was 92.2% (inactive).
